HT1080-NT tox = kills 2HG-producing HT-1080-NT fibrosarcoma cells | Potency, µM (top dose mostly 46.1 µM), hits mostly cytotoxic | AID 686970 | 1.6% of 360,000 active | HT-1080-NT fibrosarcoma viability, CellTiter-Glo ATP luminescence, 48 h;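 further: NT is the 2HG producing partner of a matched IDH1 knockdown line; nearly all actives have a fitted effect of over 55% in size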
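A 48-hour cytotoxicity screen used HT-1080-NT cells plated 2 hours before compound delivery. ATP-based CellTiter-Glo luminescence measured viability, normalized to DMSO and no-cell controls.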
KB-V1 MDR tox = kills drug-selected multidrug resistant KB-V1 cells; Potency, µM (highest dose often 46.1 µM), hits mostly cytotoxic; AID 1347076; 3.4% of 400,000 active; KB-V1 MDR cells viability, CellTiter-Glo, 72 h; further: nearly all actives have a fitted effect of over 60% in size
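Drug-selected KB-V1 cells, grown in DMEM lacking phenol red with 10% FBS, receive compound titrations; after three days at 37 degrees C, surviving cell ATP is quantified by CellTiter-Glo luminescence and responses normalized and curve-fitted.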
TGFb inhibitor = TGF-b pathway inhibition; Potency, µM (titrated, usually from 46.1 µM), most hits filed as inhibitors; AID 588855; HepG2 CAGA-GFP TGF-b/SMAD3 reporter, GFP fluorescence, 18 h; TGF-beta stimulated, 500 pg/mL final; 1.2% of 410,000 active; further: nearly all actives have a fitted effect of over 65% in size
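Smad-responsive CAGA-GFP expression was quantified in HEPG2 cells exposed to compounds and 500 pg/mL final TGF-beta for 18 h at 37 degrees C; unstimulated wells defined full inhibition.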
HepG2 tox = HepG2 cytotoxicity, counter-screen for TGF-b inhibitors. HepG2 CAGA-GFP viability, ATP luminescence, 18 h. Potency, µM (highest dose often 46.1 µM), most hits filed as cytotoxic. 0.76% of 410,000 active. AID 588856
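CellTiter-Glo luminescence gave cytotoxicity after 18 hours at 37 degrees C. The cells were HepG2 CAGA-GFP in 1% FBS DMEM, stimulated with 500 pg/mL TGF-beta after compound addition. %Activity was normalised to no-cell wells (complete cell-killing) and DMSO (no toxicity), and curves were fitted and classified.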
KB-3-1 tox = kills parental KB-3-1 adenocarcinoma cells; AID 1347075; 1.4% of 400,000 active; KB-3-1 viability, CellTiter-Glo ATP luminescence, 72 h; Potency, µM (doses to about 46.1 µM), actives largely listed as cytotoxic; further: nearly all actives have a fitted effect of over 60% in size
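Multi-concentration cytotoxicity screen in KB-3-1 cells grown in DMEM lacking phenol red with 10% FBS. After 72 h at 37 °C with compound, ATP-dependent luminescence was recorded.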
HT1080 IDH1KD tx = kills HT-1080 cells with IDH1 knockdown; Potency, µM (top dose mostly 46.1 µM), actives largely listed as cytotoxic; 2% of 360,000 active; HT-1080 IDH1 knockdown viability, ATP luminescence, 48 h; AID 686971
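CellTiter-Glo luminescence after 48 h compound exposure at 37 degrees C of IDH1-knockdown HT-1080 cells in 5% FBS RPMI. %Activity scaled between DMSO wells and cell-free media wells, with curves fitted and assigned curve classes.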
Hits are given with their value; n = inactive; u = inconclusive; x = no result given; [ ] = remark or other dose. Hits are enriched below; roughly 6.6% of the tested compounds scored in any of these assays. The call rests on the fitted dose curve; in most records, active means well fitted curve in the direction sought with a large enough effect; inconclusive means small, poorly fitted or top-dose-only effect, or another doubt; inactive means no such curve, though single readings can be large; an effect the other way counts as inactive or inconclusive.

SMILES	HT1080-NT tox	KB-V1 MDR tox	TGFb inhibitor	HepG2 tox	KB-3-1 tox	HT1080 IDH1KD tx
CC(C)NC(=O)N1CCN(S(=O)(=O)c2ccc3c(ccn3C)c2)CC1	x	n	n	n	n	x
CCN(Cc1ccccc1)S(=O)(=O)c1ccc(C(=O)N(CCCN(C)C)c2nc3c(C)c(C)ccc3s2)cc1	u	u	u	n	u	18µM
CC(C)CN(C(=O)COC(=O)c1ccc([N+](=O)[O-])s1)c1c(N)n(Cc2ccccc2)c(=O)[nH]c1=O	n	n	u	n	20.6µM	n
OCCN1CCN(c2nc(-c3ccccc3)nc3c2oc2ccccc23)CC1	23µM	u	n	n	u	u
COc1ccc(NC(=O)Cn2c(=O)n(-c3ccc(OC)cc3)c(=O)c3sc4ccccc4c32)cc1	x	n	n	n	n	x
Cc1ccc(/C=C/c2onc(C)c2S(=O)(=O)N2CCC(C(=O)Nc3cccc(C#N)c3)CC2)cc1	x	n	n	n	n	x
Clc1cccc2c1Sc1ccccc1CC2N1CCNCC1 (centres undefined)	23µM	u	u	n	u	18µM
Cc1cc(C)c2c(c1)/C(=c1/sc3n(c1=O)CN(c1ccccc1)CN=3)C(=O)N2	n	16µM	n	n	u	u
Cc1ccc(S(=O)(=O)N(CC(=O)NC2CCCCCC2)c2ccccc2F)cc1	n[9.24 µM]	n	n	n	n	n
CCN(CC)C(=O)Oc1ccc2c(=O)c(-c3ccccc3)coc2c1	n	21µM	n	n	n	n
Oc1ccccc1N1CCN(C(=S)NCCc2ccccc2)CC1	n	14.6µM	n	n	u	n
Cc1ccccc1Nc1c(-c2ccc(N3CCOCC3)cc2)nc2ccc(Cl)cn12	x	n	n	n	n	x
CC(C)Oc1ccc(C(=O)N(Cc2ccc(N(C)C)cc2)Cc2ccco2)cc1	x	x	x	n	x	x
NS(=O)(=O)c1ccc(N2N=C(c3ccccc3)CC2c2ccc(Br)cc2)cc1 (centres undefined)	u	u	u	28µM	u	u
CN1C[C@H]2CON(C)[C@H]2C[C@H]1c1cccc(-c2ccccc2)c1	n	n	u	n	n	n
Cc1ccc(Nc2nc(N)nc(-c3oc4ccccc4c3C)n2)cc1	0.0065µM	u	u	n	0.18µM	0.01µM
Cc1csc2nc(-c3ccc(NS(=O)(=O)c4cc(F)ccc4F)cc3)cn12	x	u	n	n	n	x
COc1cccc(-n2c(SCC(=O)N3CCc4ccccc43)nc3c([nH]c4ccccc43)c2=O)c1	x	u	n	n	n	x
COc1cccc(N2CCN(C(=O)c3nc(-c4ccc(Cl)cc4)n4c3CCCCC4)CC2)c1	x	n	16µM	n	n	x
COc1cccc(C(C)(O)c2nc(-c3cccc(C(F)(F)F)c3)cs2)c1 (centres undefined)	18µM	n	u	n	n	u
COc1cc2c(cc1OC)C(COc1ccc(F)cc1)N(C(=O)Cc1ccc(F)cc1)CC2 (centres undefined)	x	n	u	n	u	x
COC(=O)c1ccc(OCC2c3cc(OC)c(OC)cc3CCN2C(=O)Cc2ccc(OC)cc2)cc1 (centres undefined)	x	u	n	n	n	x
COC(=O)[C@@]1(Cc2ccc(OC)cc2)[C@H]2c3cc(C(=O)N4CCCC4)n(Cc4ccc(C)c(F)c4F)c3C[C@H]2CN1C(=O)c1ccccc1	u	7.3µM	x	x	u	u
CCn1c(O)c(N=NC(=S)NCC2CCCO2)c2ccccc21 (centres undefined)	n	u	10µM	n	n	n
CCC(C)NC(=O)C1CCC(CNS(=O)(=O)c2ccc(Cl)cc2)CC1 (centres undefined)	x	n	n	n	n	x
SMILES	HT1080-NT tox	KB-V1 MDR tox	TGFb inhibitor	HepG2 tox	KB-3-1 tox	HT1080 IDH1KD tx
CCOC(=O)N1CCN(C(=O)CSCc2nc(-c3ccccc3C)oc2C)CC1	n	18µM	n	n	n	n
O=C(c1cccs1)N1CCCc2cc(NS(=O)(=O)c3ccc(Br)cc3)ccc21	x	u	u	n	u	x
CCOc1ccccc1CNC(=O)c1ccc2c(c1)sc1nc(-c3cccc(OC)c3)cn12	x	x	n	n	x	x
Cc1c(O)ccc(NS(=O)(=O)c2ccccc2)c1C	n	n	n	n	n	n
CCOC(=O)CN1CCc2c(C)nc3c(-c4ccc(OC)c(OC)c4)cnn3c21	n	8.2µM	n	n	n	n
O=C1c2ccccc2C(=O)c2c1ccc1c(=O)n(C3CCCCC3)[nH]c21	n	10µM	u	n	u	n
COC(=O)[C@@]1(Cc2ccc(OC)cc2)[C@H]2c3cc(C(=O)N4CCCC4)n(CCc4ccc(OC)c(Br)c4)c3C[C@H]2CN1C(=O)c1ccccc1	n	18.4µM	x	x	u	n
O=C(NC(=S)NNC(=O)c1cnccn1)c1ccc(Cl)cc1	n	n	n	n	n	u
CCC(CC)C(=O)N(CCc1ccc(OC)cc1)Cc1nc2ccccc2c(=O)[nH]1	u	u	u	n	n	7.08µM
CC12CCC=CC1C(c1ccc3ccccc3c1)N(Cc1ccccc1)C2=O (centres undefined)	x	x	n	n	x	x
CCOC(=O)c1c(-c2ccccc2)oc2ccc(OC(C)C(=O)O)cc12 (centres undefined)	n	n	n	n	n	n
COc1ccccc1NC(=O)Cn1nc(C(F)(F)F)c2c1CCCC2	n	21µM	n	n	n	n
CSc1ccc(/C=C/C(=O)c2ccc(NC(=O)Cc3ccccc3)cc2)cc1	u	u	n	n	n	15.8µM
Nc1ccccc1Oc1ccc2ccccc2c1	n	n	15.8µM	n	n	n
COc1ccc(CCNC(=O)C2CCN(Cc3nc(-c4cccc(Cl)c4)oc3C)CC2)cc1OC	n	3.3µM	n	n	u	n
Cc1ccc(Cn2ccc(NC(=O)c3cc(-c4ccc(Cl)c(Cl)c4)on3)n2)cc1	x	n	n	n	n	x
O=C1C=CC(O)(c2cc(=O)c3c(O)cc(O)cc3o2)C=C1	7.3µM	5.8µM	4µM	16µM	u	7.3µM
CC(=O)N1c2ccc(S(=O)(=O)N3CCN(c4cc(Cl)ccc4C)CC3)cc2CC1C (centres undefined)	x	n	u	n	n	x
O=CN/C=C/c1cccc(O)c1	n	n	n	n	n	n
Cc1cccc(C)c1N1CCN(C(c2cc3ccccc3o2)c2nnnn2C(C)(C)C)CC1 (centres undefined)	n	2.6µM	x	x	5.8µM	u
CC1CC(C)(C)Nc2ccc(OC(=O)c3ccco3)cc21 (centres undefined)	18µM	u	u	n	u	23µM
